# Results published in the supplement of paper PMC6411743.
# ± gives the standard deviation of the averaged measurements. For some assays here: Of roughly 5,400 targets only a part is listed; those with the largest changes were picked by preference. For some assays here: The full data set covers some 6,500 targets. This sample favours those with the largest changes.
# Experiments:
# adenosine triphosphate = compound: Nc1ncnc2c1ncn2[C@@H]1O[C@H](COP(=O)(O)OP(=O)(O)OP(=O)(O)O)[C@@H](O)[C@H]1O [adenosine triphosphate]; assay: NP40-soluble protein abundance relative to vehicle (solubility fold change) (ratio); higher = more soluble protein in presence of ATP
# In short: (§1)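 Jurkat crude lysate prepared with a Dounce homogeniser was treated at eight concentrations spanning 0.1 to 10 mM, 10 min at room temperature then 3 min at 37 °C. Solubilisation with 0.8% NP40 and benzonase and ultracentrifugation preceded TMT labelling of the supernatant for LC-MS/MS. Fold change against the detergent-processed vehicle was determined per replicate from vsn-normalised intensities, across three independent experiments.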
# guanosine triphosphate = compound: Nc1nc2c(ncn2[C@@H]2O[C@H](COP(=O)(O)OP(=O)(O)OP(=O)(O)O)[C@@H](O)[C@H]2O)c(=O)[nH]1 [guanosine triphosphate]; assay: NP40-soluble protein abundance relative to vehicle (solubility fold change) (ratio); higher = more soluble protein in presence of GTP
# In short: as §1
# UniProt Q9UNF0, sequence (Q9UNF0 whole entry): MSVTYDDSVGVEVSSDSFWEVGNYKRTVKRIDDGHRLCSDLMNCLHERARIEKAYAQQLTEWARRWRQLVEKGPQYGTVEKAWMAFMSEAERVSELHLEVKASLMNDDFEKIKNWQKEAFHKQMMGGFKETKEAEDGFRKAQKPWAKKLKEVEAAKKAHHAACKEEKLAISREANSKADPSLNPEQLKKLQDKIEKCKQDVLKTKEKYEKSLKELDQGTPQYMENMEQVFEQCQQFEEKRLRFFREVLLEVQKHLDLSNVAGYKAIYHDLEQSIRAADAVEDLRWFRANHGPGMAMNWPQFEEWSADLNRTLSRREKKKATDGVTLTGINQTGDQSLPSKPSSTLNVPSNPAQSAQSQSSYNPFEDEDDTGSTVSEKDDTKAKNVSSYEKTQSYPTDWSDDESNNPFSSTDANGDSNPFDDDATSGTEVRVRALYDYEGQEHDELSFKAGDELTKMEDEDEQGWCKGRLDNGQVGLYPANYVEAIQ
# UniProt Q9UKU7, sequence (Q9UKU7 whole entry): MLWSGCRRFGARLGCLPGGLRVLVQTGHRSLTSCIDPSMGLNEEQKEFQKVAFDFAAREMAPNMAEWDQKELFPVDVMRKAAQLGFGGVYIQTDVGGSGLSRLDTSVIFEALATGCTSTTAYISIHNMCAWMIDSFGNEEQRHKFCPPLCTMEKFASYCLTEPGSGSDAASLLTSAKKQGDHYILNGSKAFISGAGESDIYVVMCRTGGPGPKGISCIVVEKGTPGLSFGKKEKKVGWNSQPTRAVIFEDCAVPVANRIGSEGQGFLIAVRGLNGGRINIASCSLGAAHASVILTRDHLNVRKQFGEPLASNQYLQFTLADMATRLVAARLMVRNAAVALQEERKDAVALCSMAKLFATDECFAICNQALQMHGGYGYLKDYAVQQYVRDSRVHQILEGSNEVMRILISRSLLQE
# UniProt Q9UPN7, sequence (Q9UPN7 whole entry): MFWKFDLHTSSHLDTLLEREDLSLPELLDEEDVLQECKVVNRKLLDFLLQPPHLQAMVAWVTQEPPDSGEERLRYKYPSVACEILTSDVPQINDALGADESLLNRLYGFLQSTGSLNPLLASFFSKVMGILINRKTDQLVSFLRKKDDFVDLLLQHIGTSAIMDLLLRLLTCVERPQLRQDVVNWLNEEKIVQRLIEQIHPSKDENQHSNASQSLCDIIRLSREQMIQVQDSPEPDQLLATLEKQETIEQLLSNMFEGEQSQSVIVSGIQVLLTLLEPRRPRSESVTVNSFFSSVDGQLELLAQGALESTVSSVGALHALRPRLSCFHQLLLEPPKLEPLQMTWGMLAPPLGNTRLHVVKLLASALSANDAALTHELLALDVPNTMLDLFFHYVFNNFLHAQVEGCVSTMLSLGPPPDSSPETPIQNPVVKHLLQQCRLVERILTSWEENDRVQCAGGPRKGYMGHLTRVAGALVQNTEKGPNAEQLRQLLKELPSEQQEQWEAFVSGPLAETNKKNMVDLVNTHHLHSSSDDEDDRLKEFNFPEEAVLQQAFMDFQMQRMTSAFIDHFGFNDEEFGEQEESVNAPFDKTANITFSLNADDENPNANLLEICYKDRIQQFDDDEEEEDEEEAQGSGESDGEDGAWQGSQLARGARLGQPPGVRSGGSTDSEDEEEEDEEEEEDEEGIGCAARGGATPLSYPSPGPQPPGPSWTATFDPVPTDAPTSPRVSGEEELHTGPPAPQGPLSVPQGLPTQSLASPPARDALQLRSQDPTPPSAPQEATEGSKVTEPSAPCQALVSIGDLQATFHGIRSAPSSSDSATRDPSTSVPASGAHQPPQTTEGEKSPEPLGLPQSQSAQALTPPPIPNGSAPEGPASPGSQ
# UniProt Q9Y2G5, sequence (Q9Y2G5 whole entry): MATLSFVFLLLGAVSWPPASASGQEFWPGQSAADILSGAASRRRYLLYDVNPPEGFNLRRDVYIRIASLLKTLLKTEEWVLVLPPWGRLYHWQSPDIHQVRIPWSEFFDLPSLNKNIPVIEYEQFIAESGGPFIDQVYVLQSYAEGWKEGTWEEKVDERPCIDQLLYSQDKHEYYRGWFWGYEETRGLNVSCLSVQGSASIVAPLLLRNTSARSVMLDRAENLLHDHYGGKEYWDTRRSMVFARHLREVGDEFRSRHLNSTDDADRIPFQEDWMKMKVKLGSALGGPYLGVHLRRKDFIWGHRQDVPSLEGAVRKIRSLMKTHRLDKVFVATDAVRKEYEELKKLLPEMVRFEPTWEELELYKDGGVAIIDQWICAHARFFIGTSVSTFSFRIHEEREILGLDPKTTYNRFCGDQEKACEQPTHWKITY
# UniProt Q9ULV4, sequence (Q9ULV4 whole entry): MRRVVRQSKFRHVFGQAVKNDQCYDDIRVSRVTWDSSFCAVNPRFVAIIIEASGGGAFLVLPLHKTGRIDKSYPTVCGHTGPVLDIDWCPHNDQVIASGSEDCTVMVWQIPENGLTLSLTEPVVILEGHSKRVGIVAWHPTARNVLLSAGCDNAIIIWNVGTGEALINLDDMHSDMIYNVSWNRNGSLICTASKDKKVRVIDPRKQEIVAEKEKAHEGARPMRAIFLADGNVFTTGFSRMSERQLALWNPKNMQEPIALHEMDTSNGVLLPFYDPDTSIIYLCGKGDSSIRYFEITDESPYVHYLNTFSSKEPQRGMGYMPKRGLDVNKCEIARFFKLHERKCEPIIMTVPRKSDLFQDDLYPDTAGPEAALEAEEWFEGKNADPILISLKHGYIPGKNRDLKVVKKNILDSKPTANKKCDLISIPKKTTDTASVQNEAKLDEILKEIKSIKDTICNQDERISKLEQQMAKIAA
# UniProt Q9Y303, sequence (Q9Y303 whole entry): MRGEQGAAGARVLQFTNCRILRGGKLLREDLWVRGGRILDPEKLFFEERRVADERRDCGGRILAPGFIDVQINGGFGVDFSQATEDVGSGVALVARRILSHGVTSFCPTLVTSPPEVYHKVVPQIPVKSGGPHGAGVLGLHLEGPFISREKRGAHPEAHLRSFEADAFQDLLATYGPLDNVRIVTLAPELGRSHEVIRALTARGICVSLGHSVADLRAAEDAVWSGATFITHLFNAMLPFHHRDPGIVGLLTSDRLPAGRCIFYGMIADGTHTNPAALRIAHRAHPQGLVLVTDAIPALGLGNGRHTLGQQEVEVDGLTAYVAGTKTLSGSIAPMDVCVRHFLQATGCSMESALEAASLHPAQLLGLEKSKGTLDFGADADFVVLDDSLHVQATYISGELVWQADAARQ
# UniProt Q9UIV1, sequence (Q9UIV1 whole entry): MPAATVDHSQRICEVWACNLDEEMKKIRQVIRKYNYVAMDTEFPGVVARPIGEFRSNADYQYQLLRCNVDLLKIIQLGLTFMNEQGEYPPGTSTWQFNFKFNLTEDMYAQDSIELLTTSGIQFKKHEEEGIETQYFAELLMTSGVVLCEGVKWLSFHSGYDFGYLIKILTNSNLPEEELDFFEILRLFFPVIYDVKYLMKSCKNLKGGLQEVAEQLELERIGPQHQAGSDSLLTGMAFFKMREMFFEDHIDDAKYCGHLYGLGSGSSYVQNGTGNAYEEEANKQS
# UniProt Q9UP95, sequence (Q9UP95 whole entry): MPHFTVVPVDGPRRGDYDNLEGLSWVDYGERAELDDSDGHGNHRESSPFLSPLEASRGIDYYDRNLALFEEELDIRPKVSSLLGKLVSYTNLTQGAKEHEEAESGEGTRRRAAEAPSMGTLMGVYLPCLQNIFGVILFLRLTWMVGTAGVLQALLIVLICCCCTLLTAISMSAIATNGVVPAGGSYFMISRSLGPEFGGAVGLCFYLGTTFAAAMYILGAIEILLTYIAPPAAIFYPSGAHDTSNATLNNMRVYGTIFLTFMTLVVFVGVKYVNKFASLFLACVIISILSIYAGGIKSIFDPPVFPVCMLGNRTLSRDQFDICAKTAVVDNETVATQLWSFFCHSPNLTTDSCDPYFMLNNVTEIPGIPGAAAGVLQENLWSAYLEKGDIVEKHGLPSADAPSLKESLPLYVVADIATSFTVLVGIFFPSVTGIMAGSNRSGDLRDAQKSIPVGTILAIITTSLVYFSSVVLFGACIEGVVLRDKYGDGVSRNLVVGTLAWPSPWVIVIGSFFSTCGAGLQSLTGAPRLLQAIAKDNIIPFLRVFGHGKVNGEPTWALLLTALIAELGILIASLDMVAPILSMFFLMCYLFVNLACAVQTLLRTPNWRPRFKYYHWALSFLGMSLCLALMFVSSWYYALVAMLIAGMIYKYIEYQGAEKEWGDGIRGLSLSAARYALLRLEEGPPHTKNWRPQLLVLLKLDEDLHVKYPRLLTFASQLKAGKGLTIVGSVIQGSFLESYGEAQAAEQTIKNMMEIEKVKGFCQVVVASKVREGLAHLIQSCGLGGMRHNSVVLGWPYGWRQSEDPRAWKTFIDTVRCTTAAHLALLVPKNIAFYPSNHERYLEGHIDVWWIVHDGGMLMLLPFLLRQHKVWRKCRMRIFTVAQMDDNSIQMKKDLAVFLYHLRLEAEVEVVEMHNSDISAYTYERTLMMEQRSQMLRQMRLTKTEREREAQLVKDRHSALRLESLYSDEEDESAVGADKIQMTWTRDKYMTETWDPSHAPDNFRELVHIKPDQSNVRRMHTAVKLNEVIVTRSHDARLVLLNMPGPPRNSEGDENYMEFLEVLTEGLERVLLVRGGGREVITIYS
# UniProt Q9ULX3, sequence (Q9ULX3 whole entry): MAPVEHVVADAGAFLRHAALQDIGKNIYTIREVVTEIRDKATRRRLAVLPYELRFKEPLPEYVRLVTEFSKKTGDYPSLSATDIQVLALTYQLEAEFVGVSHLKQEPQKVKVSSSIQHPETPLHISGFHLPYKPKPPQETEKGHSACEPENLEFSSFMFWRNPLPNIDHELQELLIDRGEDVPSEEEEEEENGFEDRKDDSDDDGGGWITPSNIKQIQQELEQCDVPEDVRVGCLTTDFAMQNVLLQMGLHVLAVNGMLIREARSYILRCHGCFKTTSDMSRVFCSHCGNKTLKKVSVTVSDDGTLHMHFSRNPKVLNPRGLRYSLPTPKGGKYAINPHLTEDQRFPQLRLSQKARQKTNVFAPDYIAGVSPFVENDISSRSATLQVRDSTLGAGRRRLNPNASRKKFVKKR
target,measurement,setting,value
LNPEP (UniProt Q9UIQ6),NP40-soluble protein abundance,adenosine triphosphate; concentration: 1mM,0.914 ± 0.015
same,NP40-soluble protein abundance,adenosine triphosphate; concentration: 2mM,0.937 ± 0.021
same,NP40-soluble protein abundance,adenosine triphosphate; concentration: 4mM,0.909 ± 0.022
same,NP40-soluble protein abundance,adenosine triphosphate; concentration: 6mM,0.918 ± 0.035
same,NP40-soluble protein abundance,adenosine triphosphate; concentration: 8mM,0.882 ± 0.045
same,NP40-soluble protein abundance,adenosine triphosphate; concentration: 10mM,0.872 ± 0.038
CNOT7 (UniProt Q9UIV1),NP40-soluble protein abundance,adenosine triphosphate; concentration: 1mM,1.23 ± 0.044
same,NP40-soluble protein abundance,adenosine triphosphate; concentration: 2mM,1.22 ± 0.06
same,NP40-soluble protein abundance,adenosine triphosphate; concentration: 4mM,1.29 ± 0.038
same,NP40-soluble protein abundance,adenosine triphosphate; concentration: 6mM,1.25 ± 0.037
same,NP40-soluble protein abundance,adenosine triphosphate; concentration: 8mM,1.3 ± 0.061
same,NP40-soluble protein abundance,adenosine triphosphate; concentration: 10mM,1.26 ± 0.076
UniProt Q9UKI8|Q9UKI8-5,NP40-soluble protein abundance,adenosine triphosphate; concentration: 1mM,0.986 ± 0.039
same,NP40-soluble protein abundance,adenosine triphosphate; concentration: 2mM,0.998 ± 0.025
same,NP40-soluble protein abundance,adenosine triphosphate; concentration: 4mM,1 ± 0.059
same,NP40-soluble protein abundance,adenosine triphosphate; concentration: 6mM,0.993 ± 0.041
same,NP40-soluble protein abundance,adenosine triphosphate; concentration: 8mM,0.953 ± 0.021
same,NP40-soluble protein abundance,adenosine triphosphate; concentration: 10mM,0.977 ± 0.054
TEX264 (UniProt Q9Y6I9),NP40-soluble protein abundance,adenosine triphosphate; concentration: 1mM,0.918 ± 0.028
same,NP40-soluble protein abundance,adenosine triphosphate; concentration: 2mM,0.919 ± 0.024
same,NP40-soluble protein abundance,adenosine triphosphate; concentration: 4mM,0.91 ± 0.041
same,NP40-soluble protein abundance,adenosine triphosphate; concentration: 6mM,0.916 ± 0.061
same,NP40-soluble protein abundance,adenosine triphosphate; concentration: 8mM,0.867 ± 0.058
same,NP40-soluble protein abundance,adenosine triphosphate; concentration: 10mM,0.886 ± 0.029
UniProt Q9UPN7,NP40-soluble protein abundance,adenosine triphosphate; concentration: 1mM,0.945 ± 0.014
same,NP40-soluble protein abundance,adenosine triphosphate; concentration: 2mM,0.941 ± 0.046
same,NP40-soluble protein abundance,adenosine triphosphate; concentration: 4mM,0.941 ± 0.029
same,NP40-soluble protein abundance,adenosine triphosphate; concentration: 6mM,0.917 ± 0.041
same,NP40-soluble protein abundance,adenosine triphosphate; concentration: 8mM,0.924 ± 0.018
same,NP40-soluble protein abundance,adenosine triphosphate; concentration: 10mM,0.93 ± 0.037
POFUT2 (UniProt Q9Y2G5),NP40-soluble protein abundance,adenosine triphosphate; concentration: 1mM,1 ± 0.037
same,NP40-soluble protein abundance,adenosine triphosphate; concentration: 2mM,1.04 ± 0.019
same,NP40-soluble protein abundance,adenosine triphosphate; concentration: 4mM,1.01 ± 0.012
same,NP40-soluble protein abundance,adenosine triphosphate; concentration: 6mM,1.02 ± 0.04
same,NP40-soluble protein abundance,adenosine triphosphate; concentration: 8mM,0.955 ± 0.029
same,NP40-soluble protein abundance,adenosine triphosphate; concentration: 10mM,0.975 ± 0.017
UniProt Q9UP95|Q9UP95-5|Q9UP95-6,NP40-soluble protein abundance,adenosine triphosphate; concentration: 1mM,0.956 ± 0.1
same,NP40-soluble protein abundance,adenosine triphosphate; concentration: 2mM,0.979 ± 0.12
same,NP40-soluble protein abundance,adenosine triphosphate; concentration: 4mM,0.964 ± 0.11
same,NP40-soluble protein abundance,adenosine triphosphate; concentration: 6mM,1.03 ± 0.058
same,NP40-soluble protein abundance,adenosine triphosphate; concentration: 8mM,0.909 ± 0.099
same,NP40-soluble protein abundance,adenosine triphosphate; concentration: 10mM,0.989 ± 0.035
NOB1 (UniProt Q9ULX3),NP40-soluble protein abundance,adenosine triphosphate; concentration: 1mM,1.07 ± 0.023
same,NP40-soluble protein abundance,adenosine triphosphate; concentration: 2mM,1.06 ± 0.086
same,NP40-soluble protein abundance,adenosine triphosphate; concentration: 4mM,1.03 ± 0.077
same,NP40-soluble protein abundance,adenosine triphosphate; concentration: 6mM,1.07 ± 0.13
same,NP40-soluble protein abundance,adenosine triphosphate; concentration: 8mM,1.08 ± 0.054
same,NP40-soluble protein abundance,adenosine triphosphate; concentration: 10mM,1.05 ± 0.065
UniProt Q9UNF0|Q9UNF0-2,NP40-soluble protein abundance,adenosine triphosphate; concentration: 1mM,0.963 ± 0.04
same,NP40-soluble protein abundance,adenosine triphosphate; concentration: 2mM,0.952 ± 0.024
same,NP40-soluble protein abundance,adenosine triphosphate; concentration: 4mM,0.927 ± 0.011
same,NP40-soluble protein abundance,adenosine triphosphate; concentration: 6mM,0.954 ± 0.023
same,NP40-soluble protein abundance,adenosine triphosphate; concentration: 8mM,0.895 ± 0.019
same,NP40-soluble protein abundance,adenosine triphosphate; concentration: 10mM,0.9 ± 0.049
UniProt Q9Y303|Q9Y303-2|Q9Y303-3,NP40-soluble protein abundance,adenosine triphosphate; concentration: 1mM,0.995 ± 0.056
same,NP40-soluble protein abundance,adenosine triphosphate; concentration: 2mM,1.03 ± 0.069
same,NP40-soluble protein abundance,adenosine triphosphate; concentration: 4mM,1.03 ± 0.083
same,NP40-soluble protein abundance,adenosine triphosphate; concentration: 6mM,0.973 ± 0.12
same,NP40-soluble protein abundance,adenosine triphosphate; concentration: 8mM,1.02 ± 0.086
same,NP40-soluble protein abundance,adenosine triphosphate; concentration: 10mM,0.995 ± 0.063
MRPS2 (UniProt Q9Y399),NP40-soluble protein abundance,adenosine triphosphate; concentration: 1mM,1.11 ± 0.13
same,NP40-soluble protein abundance,adenosine triphosphate; concentration: 2mM,0.951 ± 0.12
same,NP40-soluble protein abundance,adenosine triphosphate; concentration: 4mM,0.932 ± 0.071
same,NP40-soluble protein abundance,adenosine triphosphate; concentration: 6mM,0.917 ± 0.17
same,NP40-soluble protein abundance,adenosine triphosphate; concentration: 8mM,0.944 ± 0.12
same,NP40-soluble protein abundance,adenosine triphosphate; concentration: 10mM,0.884 ± 0.088
UniProt Q9UHB6|F8VQE1|Q9UHB6-2,NP40-soluble protein abundance,adenosine triphosphate; concentration: 1mM,1.05 ± 0.14
same,NP40-soluble protein abundance,adenosine triphosphate; concentration: 2mM,1.16 ± 0.14
same,NP40-soluble protein abundance,adenosine triphosphate; concentration: 4mM,1.35 ± 0.16
same,NP40-soluble protein abundance,adenosine triphosphate; concentration: 6mM,1.56 ± 0.21
same,NP40-soluble protein abundance,adenosine triphosphate; concentration: 8mM,1.62 ± 0.12
same,NP40-soluble protein abundance,adenosine triphosphate; concentration: 10mM,1.86 ± 0.18
UniProt Q9UL15|Q9UL15-2,NP40-soluble protein abundance,adenosine triphosphate; concentration: 1mM,0.964 ± 0.032
same,NP40-soluble protein abundance,adenosine triphosphate; concentration: 2mM,0.988 ± 0.024
same,NP40-soluble protein abundance,adenosine triphosphate; concentration: 4mM,0.976 ± 0.035
same,NP40-soluble protein abundance,adenosine triphosphate; concentration: 6mM,0.993 ± 0.018
same,NP40-soluble protein abundance,adenosine triphosphate; concentration: 8mM,0.971 ± 0.01
same,NP40-soluble protein abundance,adenosine triphosphate; concentration: 10mM,0.979 ± 0.029
UniProt Q9ULV4|Q9ULV4-2|Q9ULV4-3,NP40-soluble protein abundance,adenosine triphosphate; concentration: 1mM,1.08 ± 0.086
same,NP40-soluble protein abundance,adenosine triphosphate; concentration: 2mM,1.16 ± 0.1
same,NP40-soluble protein abundance,adenosine triphosphate; concentration: 4mM,1.24 ± 0.11
same,NP40-soluble protein abundance,adenosine triphosphate; concentration: 6mM,1.4 ± 0.12
same,NP40-soluble protein abundance,adenosine triphosphate; concentration: 8mM,1.43 ± 0.13
same,NP40-soluble protein abundance,adenosine triphosphate; concentration: 10mM,1.52 ± 0.16
TRPV2 (UniProt Q9Y5S1),NP40-soluble protein abundance,adenosine triphosphate; concentration: 1mM,1.02 ± 0.076
same,NP40-soluble protein abundance,adenosine triphosphate; concentration: 2mM,1.02 ± 0.073
same,NP40-soluble protein abundance,adenosine triphosphate; concentration: 4mM,0.999 ± 0.03
same,NP40-soluble protein abundance,adenosine triphosphate; concentration: 6mM,0.955 ± 0.0051
same,NP40-soluble protein abundance,adenosine triphosphate; concentration: 8mM,0.965 ± 0.048
same,NP40-soluble protein abundance,adenosine triphosphate; concentration: 10mM,0.976 ± 0.023
ACAD8 (UniProt Q9UKU7),NP40-soluble protein abundance,adenosine triphosphate; concentration: 1mM,1.01 ± 0.049
same,NP40-soluble protein abundance,adenosine triphosphate; concentration: 2mM,1 ± 0.064
same,NP40-soluble protein abundance,adenosine triphosphate; concentration: 4mM,0.988 ± 0.033
same,NP40-soluble protein abundance,adenosine triphosphate; concentration: 6mM,0.961 ± 0.058
same,NP40-soluble protein abundance,adenosine triphosphate; concentration: 8mM,0.983 ± 0.029
same,NP40-soluble protein abundance,adenosine triphosphate; concentration: 10mM,0.99 ± 0.038
E9PFN5|Q9Y2Q3 (UniProt Q9Y2Q3),NP40-soluble protein abundance,guanosine triphosphate; concentration: 0.1mM,0.922 ± 0.042
same,NP40-soluble protein abundance,guanosine triphosphate; concentration: 0.5mM,0.934 ± 0.038
same,NP40-soluble protein abundance,guanosine triphosphate; concentration: 1mM,0.895 ± 0.036
same,NP40-soluble protein abundance,guanosine triphosphate; concentration: 2mM,0.906 ± 0.043
same,NP40-soluble protein abundance,guanosine triphosphate; concentration: 4mM,0.887 ± 0.042
same,NP40-soluble protein abundance,guanosine triphosphate; concentration: 6mM,0.888 ± 0.031
same,NP40-soluble protein abundance,guanosine triphosphate; concentration: 8mM,0.829 ± 0.082
same,NP40-soluble protein abundance,guanosine triphosphate; concentration: 10mM,0.86 ± 0.079
